Screens: PubChem, Sanford-Burnham Center for Chemical Genomics
A selection: hits, their analogues and other compounds. The true share with any hit is near 4%.
TROY signal inh – TROY signaling inhibition; Q293 LMP1-TROYcd NF-kB luciferase reporter, 4 h; inhibition, % at 10 µM; actives 0.98% (n = 360,000); AID 1347056;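 active means compounds whose plate-normalised and pattern-corrected inhibition of the luciferase reporter signal at the single screening dose is 50% or more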
KKLEB cytotox – counter-screen for CF NF-kB inhibitors: cytotoxicity; actives 0.36% (n = 360,000); KKLEB CF airway cells viability, ATPlite luminescence, overnight; active compounds read low; cells stimulated with P. aeruginosa culture filtrate; AID 602141; activity change (cytotoxicity), % at 5 µM;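 active means corrected activity change at or below -50% at 5 µM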
Peg3 prom inh – reduces Peg3 promoter-driven luciferase expression in HeLa; HeLa PEG-Prom luciferase reporter, luminescence, overnight; inhibition, % at 20 µM; actives 1.7% (n = 360,000); AID 588405;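 active means inhibition of at least 50% at 20 µM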
TWEAK Fn14 block – TWEAK-Fn14 signaling inhibition. AID 1159606. inhibition, % at 10 µM. TWEAK-stimulated Fn14 reporter cells, luciferase luminescence, 8 h. actives 2% (n = 360,000); in the data active means inhibition above about 50%
HIF-2a block – HIF-2a inhibition; 786-0 RCC cells HIF-2a reporter, luciferase luminescence, overnight; inhibition, % at 18.8 µM; actives 0.72% (n = 360,000); AID 624352;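 active means inhibition of the luminescence signal of 40% or more relative to plate controls, in a single-dose primary screen at 18.75 µM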
CF NFkB inh – cystic fibrosis NF-kB activation inhibition; KKLEB NF-kB-GFP reporter, PAF-induced, GFP fluorescence overnight; inhibition, % at 5 µM; actives 0.86% (n = 360,000); AID 588850;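 active means at least 50% inhibition at 5 µM, scaled per plate between neutral and stimulator controls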;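 further: PAF is a Pseudomonas aeruginosa culture filtrate used as stimulus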
Of the large screens only hits and unclear results are named; the others gave an inactive call.

COCCOC(=O)C1=C(C)NC(SCC(=O)NC(C)(C)C)=C(C#N)C1c1ccco1 (stereo not drawn)	none
CCN(C(=O)COC(=O)C1CCN(S(=O)(=O)c2ccc(C)c(C)c2)CC1)C1CCCCC1	none
CCOc1ccc(/C=N/Nc2cc(N3CCOCC3)ncn2)c(O)c1	none
C=CCn1c(SCc2ccc(C(=O)Nc3nccs3)cc2)nnc1-c1ccc(C)c(Cl)c1	Peg3 prom inh 51.9, TWEAK Fn14 block 91.6
COCCC(=O)N1CCC(C(=O)Nc2ccc(Oc3ccccc3)nc2)CC1	none
N#C/C(=C\c1ccc([N+](=O)[O-])cc1)c1ccccn1	none
Cc1ccc(CN(C(=O)c2ccc(Cl)c([N+](=O)[O-])c2)C2CCS(=O)(=O)C2)o1 (stereo not drawn)	none
O=C(Nc1ccccc1)Nc1ccccc1C(=O)NCc1ccccc1	none
CC(=O)Oc1ccc(Cn2c(C)c(C(=O)NCc3ccc4c(c3)OCCO4)sc2=O)cc1	TROY signal inh 67
COc1cc(/C=C2\SC(=N)N(c3ccc(F)cc3)C2=O)ccc1O	TWEAK Fn14 block 51.7, CF NFkB inh 61.8
Cc1cccc(N2CCN(CCCNC(=O)C3CCCN(c4ncnc5c4nc4n5CCCCC4)C3)CC2C)c1 (stereo not drawn)	Peg3 prom inh 60
CCCc1nc2nc(C)c(NS(=O)(=O)c3ccc(C(C)(C)C)cc3)c(=O)n2[nH]1	none
CC(=O)Nc1cccc(C(=O)/C=C/c2ccc(F)cc2)c1	Peg3 prom inh 107, TWEAK Fn14 block 72
O=C(Nc1nc2ccccc2s1)c1ccccc1	TWEAK Fn14 block 50
O=C(O)CSCC(=O)N(c1ccccc1)c1ccccc1	none
CCCNC(=O)c1ccc(-c2nc3ccccc3s2)s1	TWEAK Fn14 block 52 (no result: TROY signal inh)
O=C1C(=Cc2cn(-c3ccccc3)nc2-c2ccc(OCc3ccc(Cl)cc3)cc2)SC(=S)N1CCS(=O)(=O)O	TWEAK Fn14 block 62.1
COc1ccc(C(=O)NCCn2cc(SCC(=O)NCc3ccco3)c3ccccc32)cc1	TROY signal inh 63.7
COc1ccc(N2CC(C(=O)OCC(=O)Nc3cccc(C)c3)CC2=O)cc1 (stereo not drawn)	none
CN(C)C=C1C(=O)c2ccccc2C1=O	none
Cc1nc2nc(C)c(CCC(=O)NC(C)c3ccc4c(c3)OCCO4)c(C)n2n1 (stereo not drawn)	none
Cc1cc(C)c(OCC(=O)Nc2cccc(NC(=O)c3ccco3)c2)c(Br)c1	TWEAK Fn14 block 55.9
Cn1cc(-c2csc(C(O)(c3ccccc3)C(F)(F)F)n2)cn1 (stereo not drawn)	none
Cc1cccc(-c2n[nH]c(=S)n2C)c1	none
CCC(=O)Nc1nc(-c2ccc3c(c2)CC(C)N3S(C)(=O)=O)cs1 (stereo not drawn)	none
COc1ccc(NC(C)=[N+](C)CCNS(=O)(=O)c2ccc(Cl)cc2)cc1	none
CN(CCc1ccccc1)C(=O)c1cccc(NC(=O)Cc2cccc(NC(=O)C3CCCN(C(=O)C4CCCC4)C3)c2)c1 (stereo not drawn)	none
CCCCn1c(NC(=O)c2ccccc2)nc2ccccc21	none
Cn1c(-c2ccccc2)n[nH]c1=S	TWEAK Fn14 block 85.1
CN1/C(=C\C=N\O)C(C)(C)c2ccccc21	none
Cc1cc2c(cc1C)N(C(=O)CCl)CCN2C(=O)CCl	Peg3 prom inh 108.5
COc1ccc(C(=O)OCC(=O)NC2CC2)cc1OC	none
O=S(=O)(Cc1cc(Cl)nc(-c2ccncc2)n1)c1ccccc1	TROY signal inh 51
O=C1C(C=Nc2ccc(F)cc2)=C(O)c2ccccc21	TWEAK Fn14 block 80.3
CC1=C(O)c2ccccc2C(=O)C1=O	none
O=C(CC(Nc1ccccc1Cl)C(=O)O)c1ccccc1 (stereo not drawn)	TROY signal inh 65, TWEAK Fn14 block 61
Oc1c(Cl)cc(Cl)cc1/C=N/NC(=S)NC1CC2C=CC1C2 (stereo not drawn)	KKLEB cytotox -72, CF NFkB inh 50
CC(C)c1nc2sc3c(NCc4ccco4)ncnc3c2c2c1COC(C)(C)C2	KKLEB cytotox -66, TWEAK Fn14 block 52, CF NFkB inh 78 (no result: TROY signal inh)
COc1ccc(N2CCCn3c2nc2c3c(=O)n(CCc3ccccc3)c(=O)n2C)cc1	Peg3 prom inh 52
CC(NC(=O)CNC(=O)c1ccc2c(c1)OCO2)c1ccc(S(N)(=O)=O)cc1 (stereo not drawn)	none
Brc1ccc2nc(C3CCCCC3)c(Cc3ccccc3)n2c1	none
CC(C)Oc1cccc(C(=O)NC(=S)Nc2ccccc2)c1	TROY signal inh 66.5, TWEAK Fn14 block 59.4
OC(CON=C1c2ccccc2-c2ccccc21)CN1CCNCC1 (stereo not drawn)	Peg3 prom inh 57
Cc1cccc(OCC(=O)NCC(=O)N=Nc2c(O)[nH]c3ccc([N+](=O)[O-])cc23)c1	none
O=C(CSc1nc2[nH]ncc2c(=O)n1-c1ccccc1)c1ccc2c(c1)OCCO2	Peg3 prom inh 57
C=CCC[C@@H](Cc1ccc(F)cc1)C(=O)OC[C@@H](NC(=O)[C@@H](CC=C)CC(=O)N(CCO)Cc1ccccc1)c1ccccc1	none
c1ccc2sc(NN=C3CCCCCC3)nc2c1	TROY signal inh 76, TWEAK Fn14 block 76
Cc1ccc(C(=O)COC(=O)c2cccs2)cc1	TROY signal inh 59
COc1ccc(OC)c(NC(=O)N2CCCc3ccccc32)c1	TROY signal inh 76
O=C(Nc1cccc2ncccc12)c1ccc([N+](=O)[O-])o1	Peg3 prom inh 51
CC(=O)Nc1ccc(S(=O)(=O)NCCC(=O)NCCCc2ccccc2)cc1	none
O=C(c1ccc(Cl)cc1)N1CCC2CC1c1cc(-c3ccccc3)ccc12 (stereo not drawn)	none
COC(=O)C(C)N1C(=O)S/C(=C\c2ccc(-c3ccc(C(=O)O)cc3C)o2)C1=O (stereo not drawn)	none
CC(C)(C)c1ccc(NC(=O)c2cc(C3CCCN(S(=O)(=O)c4cccc5cccnc45)C3)on2)cc1 (stereo not drawn)	none
O=C1c2ccccc2[C@@H]2C[C@@H](O)[C@H](Nc3ccccc3-c3ccccc3)CCN12	none
COc1cccc2c1C(=O)C=C(C)C2=O	CF NFkB inh 58
c1ccc(CCc2nn3c(-c4ccncc4)nnc3s2)cc1	TWEAK Fn14 block 73.9, CF NFkB inh 72.0
COC(=O)c1ccc(Oc2nc(Nc3ccccc3)nc(N(C)C)n2)cc1	none
COc1ccc(-c2oc3ncnc(NCCCN4CCOCC4)c3c2-c2ccc(OC)cc2)cc1	Peg3 prom inh 64
COCCN=c1scc(-c2cc(OC)c(OC)c(OC)c2)n1/N=C/c1c(C)[nH]c2ccccc12	Peg3 prom inh 53, TWEAK Fn14 block 54
Cc1ccc(NC(=O)c2ccc3c(c2)OCCO3)cc1S(=O)(=O)Nc1cccc(Cl)c1	TROY signal inh 59, TWEAK Fn14 block 62
FC(F)(F)c1cc(CCN2CCNC[C@H]2Cc2cccc3ccccc23)cc(C(F)(F)F)c1	Peg3 prom inh 101
Cc1ccc(-c2nn(Cc3ccccc3)cc2C(=O)NCC2CCCO2)cc1 (stereo not drawn)	none
Cc1ccccc1CS(=O)(=O)c1nnc([C@H](Cc2ccccc2)NC(=O)OC(C)(C)C)o1	Peg3 prom inh 104.0, CF NFkB inh 71.5
CCC(=O)NN1CCN(c2ccncc2S(=O)(=O)N2CCCCC2)CC1	none
CS(=O)(=O)c1ccc(Oc2ccc(-c3nnco3)cc2)c([N+](=O)[O-])c1	none
